Source: PMC4336329 (PLoS ONE, 2015)
The campaign covered roughly 310,000 compounds. About 14,000 (4.5%) showed an effect of 50% or more. Effects have a minus sign here. This is one part of a sample in which strong results are shown more often than they occur.

target: human ether-à-go-go-related gene (hERG) potassium channel (human, UniProt Q12809); experiment: primary screen, population patch clamp on CHO cells stably expressing hERG; higher = less effect of the substance
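Note: peak tail current of the secondary pulse compared with the same well before compound.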

Chain of human ether-à-go-go-related gene (hERG) potassium channel (Q12809 whole entry, looked up): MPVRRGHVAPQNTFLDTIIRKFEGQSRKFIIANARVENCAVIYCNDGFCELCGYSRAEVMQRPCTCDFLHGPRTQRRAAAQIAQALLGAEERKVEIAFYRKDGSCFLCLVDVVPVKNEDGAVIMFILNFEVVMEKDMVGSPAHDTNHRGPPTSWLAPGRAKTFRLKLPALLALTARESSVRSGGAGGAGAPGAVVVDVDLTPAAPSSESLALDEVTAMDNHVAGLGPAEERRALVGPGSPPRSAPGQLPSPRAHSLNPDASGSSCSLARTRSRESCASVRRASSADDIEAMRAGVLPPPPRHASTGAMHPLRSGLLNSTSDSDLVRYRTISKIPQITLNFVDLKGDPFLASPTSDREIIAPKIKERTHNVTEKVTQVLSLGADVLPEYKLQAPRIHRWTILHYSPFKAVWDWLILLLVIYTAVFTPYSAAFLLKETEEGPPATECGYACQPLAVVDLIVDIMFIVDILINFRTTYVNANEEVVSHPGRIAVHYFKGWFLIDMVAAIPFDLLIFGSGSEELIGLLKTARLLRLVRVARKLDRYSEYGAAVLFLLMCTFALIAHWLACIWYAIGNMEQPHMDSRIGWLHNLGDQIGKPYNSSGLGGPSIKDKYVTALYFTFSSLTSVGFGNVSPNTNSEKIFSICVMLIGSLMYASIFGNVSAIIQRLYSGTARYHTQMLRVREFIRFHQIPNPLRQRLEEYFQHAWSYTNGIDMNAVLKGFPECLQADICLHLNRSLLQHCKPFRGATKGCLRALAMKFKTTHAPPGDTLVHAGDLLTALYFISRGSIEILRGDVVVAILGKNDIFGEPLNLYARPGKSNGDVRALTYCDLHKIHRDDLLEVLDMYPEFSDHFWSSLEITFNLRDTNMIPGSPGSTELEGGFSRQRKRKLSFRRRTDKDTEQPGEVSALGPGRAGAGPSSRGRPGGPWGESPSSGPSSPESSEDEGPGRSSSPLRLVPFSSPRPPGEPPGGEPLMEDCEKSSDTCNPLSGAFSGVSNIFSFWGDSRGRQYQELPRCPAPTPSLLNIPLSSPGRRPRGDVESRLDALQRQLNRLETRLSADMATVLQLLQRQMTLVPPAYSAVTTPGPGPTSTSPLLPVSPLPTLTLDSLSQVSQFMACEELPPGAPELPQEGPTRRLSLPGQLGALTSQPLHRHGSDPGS

| SMILES | hERG current change (%, negative = inhibition) at 10uM [%] |
| --- | --- |
| O=C(CN1CCN(c2ccc(Cl)cc2)CC1)Nc1cccc(F)c1 | -3.54 |
| CCC(c1nnnn1Cc1cccs1)N1CCN(c2nc3ccccc3s2)CC1 (stereo not drawn) | -56.1 |
| O=C1c2cccnc2C(Nc2ccc(S(=O)(=O)N3CCCCCC3)cc2)N1Cc1ccccc1 (stereo not drawn) | -9.79 |
| Cc1ccccc1CN1CCC(n2nccc2NC(=O)c2cccnc2)CC1 | -14.6 |
| COc1ccc(-c2ocnc2C(=O)NCc2nn(-c3ccccc3)nc2C)cc1 | 5.05 |
| OC1CCN(c2c3c(nc4cc(-c5ccc(F)cc5)nn24)CCC3)CC1 | -7.45 |
| O=C(c1cccc([N+](=O)[O-])c1)N1CCN(C/C=C/c2ccccc2)CC1 | -65.9 |
| COc1ccc(S(=O)(=O)NCc2cccnc2)cc1NC(=O)c1ccc(C)cc1 | -17.6 |
| CN(C)c1ccc(/C=N/NC(=O)c2ccco2)cc1 | 1 |
| COc1ccccc1-c1cc(C(=O)N2CCCC2)no1 | -8.67 |
| Cc1ccc(OCC(O)Cn2c(N3CCCCC3)nc3c2c(=O)[nH]c(=O)n3C)cc1 (stereo not drawn) | 9.46 |
| CN1CCN(C2=Nc3ccccc3Oc3ccc(Cl)cc32)CC1.O=C(O)CCC(=O)O | -6.25 |
| CC(C)NCCCCOc1ccccc1-c1ccccc1.O=C(O)C(=O)O | -32.9 |
| O=C(NCCCN1CCOCC1)C(=O)N/N=C/c1ccccc1 | -20.2 |
| Cc1ccccc1N1CCN(Cc2nc(Cc3ccccc3)no2)CC1 | 9.18 |
| CCOC(=O)c1ccc(NC(=O)CN2C(=O)C(C)SC(C)C2=O)cc1 (stereo not drawn) | 8.95 |
| NC(=O)c1nn(-c2ccccc2)nc1NC(=O)CSc1nnnn1-c1ccc(Cl)cc1 | -53.7 |
| O=C(COC(=O)/C=C/c1ccc(Cl)cc1)NCCN1C(=O)CSC1=O | -21.2 |
| O=C(c1ccc(C(F)(F)F)cc1)C1CCCN(C(=O)c2csnn2)C1 (stereo not drawn) | -22.6 |
| Cc1cc(=O)c2ccc3ccccc3c2[nH]1 | 7.45 |
| O=C(NCCCN1CCOCC1)c1cc(-c2ccc(Br)cc2)nc2ccccc12 | -39.7 |
| COc1ccc(C(=S)N2CCOCC2)cc1OC(=O)c1cc(OC)c(OC)c(OC)c1 | 16.2 |
| Cc1cc(Br)cc(C)c1OCCCCN(C)C.O=C(O)C(=O)O | -54.4 |

| SMILES | hERG current change (%, negative = inhibition) at 10uM [%] |
| --- | --- |
| Cc1ccc(Nc2nc(N)nc(CN3CCN(Cc4ccc5c(c4)OCO5)CC3)n2)cc1 | -73.3 |
| CC(C)Cc1nnc(NC(=O)CCC(=O)NC2CC2)s1 | 21.9 |
| Cc1cnc(C(=O)OCC(=O)N2CCN(C(=O)c3ccco3)CC2)cn1 | -8.85 |
| COc1ccccc1N1CCN(C(=O)c2cc(-c3cccs3)on2)CC1 | -22.7 |
| O=C1COc2ccc(-c3n[nH]c(=O)c4ccccc34)cc2N1 | -2.91 |
| O=C(c1ccco1)N1CCN(Cc2cn[nH]c2-c2cccc3ccccc23)CC1 | -29.1 |
| O=C(COC(=O)c1cccnc1Cl)c1ccccc1 | -4.84 |
| CCN1CCc2c(sc(NC(=S)NC(=O)c3ccco3)c2C(N)=O)C1 | 2.95 |
| CCOc1cc(/C=N/NC(=O)c2ccc(N(C)S(=O)(=O)c3ccccc3)cc2)ccc1OC | -33 |
| OC1(c2cccs2)CN(c2ccc(Cl)cc2)C2=[N+]1CCCC2.[Br-] (stereo not drawn) | -59.5 |
| COC(=O)c1sccc1-n1cccc1C(=O)C(=O)N1CCCC1 | 14.3 |
| Cc1cccc(C(=O)Oc2cc(C)[nH]c(=O)c2[N+](=O)[O-])c1 | 16.7 |
| CCC1=NN(C(=O)Cc2ccccc2)C(O)(c2ccncc2)C1 (stereo not drawn) | 28.9 |
| Cc1ccc(Nc2nc(N)nc(CN3CCN(Cc4ccc5c(c4)OCO5)CC3)n2)cc1Cl | -81.2 |
| COc1ccc(CCC(=O)N2CC(C)OC(C)C2)cc1 (stereo not drawn) | 5.02 |
| O=C(c1cccc([N+](=O)[O-])c1)N1CCN(C(=O)c2ccco2)CC1 | -10.8 |
| CCOc1cc(/C=C/c2nc3ccccc3c(=O)[nH]2)ccc1O | 13.4 |
| O=S(=O)(Nc1cccnc1Cl)c1ccc2c(c1)OCCO2 | 15.4 |
| COc1ccc(N(C(=O)c2snc(C(N)=O)c2N)C(C(=O)NC2CCCC2)c2ccc(OC)c(OC)c2)cc1 (stereo not drawn) | 10.9 |
| Nc1c(N=O)c(=O)[nH]c(=O)n1-c1ccccc1 | 10.2 |
| Cc1ccc(N2C(=O)CC(NCc3ccc4c(c3)OCO4)C2=O)cc1Cl (stereo not drawn) | -54.8 |
| CC(C(=O)N1CCCC1)c1ccc([N+](=O)[O-])cc1 (stereo not drawn) | -0.0422 |
| COc1cccc(-n2ccnc2SCC(=O)Nc2cc(C)on2)c1 | 14.1 |

| SMILES | hERG current change (%, negative = inhibition) at 10uM [%] |
| --- | --- |
| COC(=O)c1ccc(C(=O)OC)c(NC(=S)N2CCC(N3CCCCC3)CC2)c1 | -15 |
| Nc1cc(N)nc(SCC(=O)Nc2ccccc2N2CCOCC2)n1 | 2.73 |
| Cc1cccc(Nc2nc(N)nc(CN3CCN(c4ccccc4F)CC3)n2)c1 | -68.2 |
| CC(=O)N1CCN(Cc2nc3cc(Cl)ccc3c(=O)[nH]2)CC1 | -31.7 |
| C/C(=N\Nc1cc(N2CCOCC2)nc(C)n1)c1ccc(F)cc1 | -12 |
| Cn1cc(S(=O)(=O)NCc2ccco2)c(=O)n(C)c1=O | 3.03 |
| Cc1cc(S(=O)(=O)N2CCOCC2)ccc1OCC(=O)Nc1ccc(F)cc1 | -18.9 |
| CC(=NCCN1CCN(C(C)=C2C(=O)c3ccccc3C2=O)CC1)C1=C(O)CC(C)(C)CC1=O | -50.5 |
| CCOc1cc(Br)ccc1S(=O)(=O)NCc1ccccc1 | -30.3 |
| CCOc1cc(/C=C/C(=O)N(CC)CC(=O)NCc2cccs2)cc(Cl)c1OC | -27.7 |
| Cc1c(CCOC(=O)c2cccc([N+](=O)[O-])c2)sc[n+]1CC(=O)c1ccccc1.[Br-] | -51.1 |
| Cc1cccc(-c2ncc(CN3CCN(CCC(C)C)C(CCO)C3)cn2)c1 (stereo not drawn) | -45 |
| CCSc1nnc(CNC(=O)C23CC4CC(CC(C4)C2)C3)n1Cc1ccccc1 | -5.81 |
| CC(C(=O)N1CCC2(CC1)OCCO2)C1Sc2ccccc2NC1=O (stereo not drawn) | 6.9 |
| COc1ccc(CN2CCN(Cc3ccccc3F)CC2)cc1OC.O=C(O)C(=O)O | -22.6 |
| C=CCN1C=C2C(=O)C(C)(OC(=O)C3CCCC3)C(=O)C=C2C=C1c1ccsc1 (stereo not drawn) | -19.4 |
| CC(NC(=O)C1CCC(=O)N1Cc1ccccc1Cl)c1ccccc1 (stereo not drawn) | 12.8 |
| COc1ccc(CNC(=O)C2=CC(c3ccc(OC)cc3)=NS(=O)(=O)N2C)cc1 | -54.5 |
| CCN1CCN(CCCNC(=O)CCC(=O)N2CCOc3ccc(Cl)cc32)CC1 | -5.48 |
| O=C(CN1CCN(c2ccc(O)cc2)CC1)NC(c1ccccc1)c1ccccc1 | -50.8 |
| Cc1cc(C)n(CCCNC(=O)C2CCC(=O)N(CCc3ccc(Cl)cc3)C2)n1 (stereo not drawn) | -54.7 |
| NC(=O)COC(=O)CSc1cccc2cccc(Cl)c12 | 14.8 |
| OC(COCc1ccco1)CN1CCN(C(c2ccccc2)c2ccccc2)CC1 (stereo not drawn) | -73.4 |

| SMILES | hERG current change (%, negative = inhibition) at 10uM [%] |
| --- | --- |
| Cc1cccc(N2CCN(C(=O)c3ccc4nc(-c5ccco5)c(-c5ccco5)nc4c3)CC2C)c1 (stereo not drawn) | 2.44 |
| CCOC(=O)c1c(C)oc(/N=C/c2ccccc2O)c1C#N | 7.61 |
| CC(C)N(CCNC(=O)C1CCCN(c2ncnc3c2nc2n3CCCCC2)C1)Cc1ccccc1 (stereo not drawn) | -37.3 |
| COc1ccccc1CC(=O)N1CCCC(CCC(=O)NCc2ccccc2F)C1 (stereo not drawn) | 2.97 |
| O=C(NC(=S)Nc1ccccc1N1CCCCC1)c1ccc(-c2cccc([N+](=O)[O-])c2)o1 | 4.88 |
| CCOC(=O)C1(CCCc2ccccc2)CCN(C(=O)CCc2cnccn2)CC1 | -66.4 |
| OCCC1CN(Cc2cccn2-c2ncccn2)CCN1Cc1ccccc1 (stereo not drawn) | -64.2 |
| COc1ccccc1CCc1nnc(CCC(=O)N(C)Cc2cccc3cnccc23)o1 | -35.3 |
| Cc1nc(NC(=O)c2cccnc2Cl)sc1C | 4.14 |
| O=C(O)CC/C(=N/NC(=O)c1cccs1)c1ccccc1 | 6.16 |
| Cc1ccccc1CC1(CO)CCCN(C(=O)c2cc(Cl)ccc2F)C1 (stereo not drawn) | -16.5 |
| O=C(CCCn1c(=O)[nH]c2cc(Cl)ccc2c1=O)NCCCN1CCCC1 | 14.6 |
| O=C(Oc1ccc(Br)cc1)c1cccc(S(=O)(=O)N2CCOCC2)c1 | -35.6 |
| CC(C)c1ccc(NC2CCCN(C(=O)c3cnc4ccccn4c3=O)C2)cc1 (stereo not drawn) | 12 |
| CCOC(=O)C1CCN(CC(O)COCc2ccc3c(c2)OCO3)CC1.Cl (stereo not drawn) | -46 |
| CC(C)Cc1ccc(CN2CCCC(NC(=O)CCCN3CCCC3=O)C2)cc1 (stereo not drawn) | -25.8 |
| CCOC(=O)C1CCN(CC(O)COCc2ccccc2)CC1.O=C(O)C(=O)O (stereo not drawn) | -31.1 |
| COc1ccc(CCC(=O)NCCS(=O)(=O)N2CCN(c3ccccc3F)CC2)cc1 | -63.2 |
| Cc1ccccc1NC(=S)N(CCCN1CCOCC1)Cc1cccs1 | -39.9 |
| Cc1cn(S(=O)(=O)c2cc(Br)ccc2Br)cn1 | 1.08 |
| CCOC(=O)CSc1nnc2n1C(C)(C)Cc1ccccc1-2 | -4.66 |
